Out of some 420,000 compounds screened, about 50,000 (12%) were called active. Where a call stands in place of a potency, no number is given. Roughly 26% stayed inconclusive and do not appear here. This is one part of a sample in which actives are shown more often than they occur. Calls follow the shape of the dose curve; as a rule, active = well fitted inhibition curve with a large enough effect; inconclusive = small, poorly fitted or top-dose-only effect; inactive = flat fitted curve, though single readings scatter.
Experiment: qHTS for Inhibitors of human tyrosyl-DNA phosphodiesterase 1 (TDP1): qHTS in cells in presence of CPT; also: nearly all actives have a fitted effect of over 55% in size
Conditions: chicken DT40 Tdp1-/-;hTDP1 cells + 20 nM CPT, ATP luminescence, 48 h; series mostly up to 46.2 µM
Procedure, shortened: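 Chicken DT40 Tdp1-/- cells complemented with human TDP1, 400 cells/well, exposed to compounds plus 20 nM camptothecin for at least 48 h at 37 C; viability read as ATP content by CellTiter-Glo luminescence.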
Potency is read from the fitted curve at half-maximal effect.

Row | Structure (SMILES) | Potency
1 | O=C(OCC(=O)N1CCN(C(=O)c2ccco2)CC1)c1ccc(Cl)c(Cl)c1 | inactive
2 | Cc1noc(C)c1C(=O)OC(C)C(=O)Nc1ccc2c(c1)OCO2 (stereo not given) | inactive
3 | O=C(CCc1ccccc1)Nc1cccc(-c2nnc(-c3ccco3)o2)c1 | 25.9 µM (active)
4 | CCS(=O)(=O)N1CCC(N2CCN(c3ccccc3)CC2)CC1 | inactive
5 | O=S(=O)(Nc1ncnc2sccc12)c1cccc(F)c1 | inactive
6 | O=C(O)C(O)[C@@](O)(Cc1ccc(O)cc1)C(=O)O (stereo not given in full) | inactive
7 | COCCn1c(N)c(NCc2ccccc2)c(=O)[nH]c1=O | inactive
8 | Cc1nnc(SCC2=C(C(=O)O)N3C(=O)C(NC(=O)Cn4nc(C)c(Cl)c4C)C3SC2)s1 (stereo not given) | inactive
9 | CC(=O)c1cccc(NC(=O)CSc2nc3c(c(=O)[nH]2)CCC3)c1 | inactive
10 | COc1cc(=O)[nH]c(=O)n1C(=O)Cc1ccccc1 | 13 µM (active)
11 | CCc1ccc(Oc2coc3cc(OC(=O)c4cc5ccccc5oc4=O)ccc3c2=O)cc1 | inactive
12 | CC1(C)O[C@@H]2[C@H](O1)[C@@H](COS(=O)(=O)O)O[C@H]2n1ccc(=O)[nH]c1=O | inactive
13 | CCOC(=O)c1c(NC(=O)NC(C)(C)C)sc2c1CCN(C)C2 | inactive
14 | CN(CC1CCCO1)S(=O)(=O)c1ccc(C(=O)Nc2ccc([N+](=O)[O-])cc2)cc1 (stereo not given) | 23.1 µM (active)
15 | O=C(CCNC(=O)c1ccccc1)NN=Cc1ccc(Br)o1 | inactive
16 | COc1ccc2oc(-c3cccc(NC(=O)CSc4ccc(Cl)cc4)c3)nc2c1 | 20.6 µM (active)
17 | Cc1nn(CC(=O)NCC2CCCO2)c(=O)c2cc3ccccc3n12 (stereo not given) | inactive
18 | C[C@H](NC(=O)C1CC(=O)N(c2ccc3c(c2)OCO3)C1)C(=O)NCc1ccco1 (stereo not given in full) | inactive
19 | Cc1oc2ccc(O)c(CN3CCCCC3)c2c1C(=O)Nc1cccc(C(F)(F)F)c1 | 11.6 µM (active)
20 | O=C(COC(=O)CCCSc1nc2ccccc2[nH]1)Nc1ccc(Oc2ccccc2)cc1 | inactive
21 | COc1cc(OC)cc(C(=O)NCC(=O)OCC(=O)NC(C)CCc2ccccc2)c1 (stereo not given) | inactive
22 | COc1cc(OC)c(N(C)C(=O)c2cc3c(=O)oc4ccccc4c3s2)cc1Cl | inactive

Row | Structure (SMILES) | Potency
23 | CCCCNc1nc2c(c(=O)n(C)c(=O)n2C)n1Cc1cccc(OC)c1 | 2.91 µM (active)
24 | Cc1cc(Br)cn2c(Cc3ccccc3C(F)(F)F)c(C3CCCCC3)nc12 | inactive
25 | C=CCNC(=O)c1ccc2nc(-c3ccco3)c(-c3ccco3)nc2c1 | 11.2 µM (active)
26 | COC(=O)Cc1csc(Nc2c(C)n(C)n(-c3ccccc3)c2=O)n1 | inactive
27 | O=C(Nc1ccccc1)/C(=C/c1ccc([N+](=O)[O-])cc1)NC(=O)c1ccccc1 | inactive
28 | COC(=O)c1ccc(NC(=O)CSc2nncn2-c2cccnc2)cc1 | inactive
29 | O=C1CC(c2cccc(Cl)c2)CC(O)=C1C=Nc1ccccc1 (stereo not given) | inactive
30 | O=C1NC(c2ccccc2)Cc2ccncc21 (stereo not given) | inactive
31 | O=C(CCN1C(=O)c2ccncc2C1=O)Nc1cc(F)ccc1F | inactive
32 | COc1ccc(CCNS(=O)(=O)c2cccc3cccnc23)cc1OC | inactive
33 | COc1ccc(NS(=O)(=O)c2cc(NC(=O)c3ccc(S(=O)(=O)N(C)C)cc3)ccc2N2CCOCC2)cc1 | inactive
34 | COc1ccc(NC(=S)NCCNC(C)=O)cc1 | inactive
35 | CSc1ncnc2c1ncn2CCCNCc1ccco1 | inactive
36 | CCN1C(=O)[C@H]2[C@@H](c3ccccc3)N[C@]3(CCCN(Cc4ccc(C)cc4)C3=O)[C@H]2C1=O | inactive
37 | COc1ccc(OC)c(C(=O)c2ccc(C(=O)O)cc2)c1 | inactive
38 | CC(=O)Nc1cccc(NC(=O)CSc2nccn2Cc2ccc3c(c2)OCO3)c1 | inactive
39 | CCc1cccc(CC)c1NC(=S)Nc1ccc2cn[nH]c2c1 | inactive
40 | CC(=O)OCCOCn1cnn2c(=O)c(Br)c(C)nc12 | inactive
41 | O=C(O)CCCN1C(=O)c2ccccc2Sc2ncccc21 | inactive
42 | COc1cccc(OCCCN2CCCCCC2)c1 | inactive
43 | CC1=CC=CC2=N/C(=N\S(=O)(=O)c3ccc(F)cc3F)c3ccccc3CN12 | inactive
44 | Cc1cccc(C(=O)c2cccc(C)c2)c1 | inactive

Row | Structure (SMILES) | Potency
45 | Cc1ccc(C(C(=O)NCC2CCCO2)N(C(=O)c2snc(C(N)=O)c2N)c2ccc(C(C)C)cc2)o1 (stereo not given) | 23.1 µM (active)
46 | COc1cc(SC)ccc1C(=O)Nc1nc(C)cs1 | 20.6 µM (active)
47 | COC(=O)C(=Nc1ccccc1)/C(C(=O)C(=O)N(C)c1ccccc1)=C(\O)c1ccc(Cl)cc1 | inactive
48 | COC(=O)C1=C(C(=O)OC)C2(OC1c1ccc(Br)cc1)C(=O)c1ccccc1C2=O (stereo not given) | inactive
49 | CC(C)N(C(=O)Cn1cc(S(=O)(=O)CC(=O)N2CCOCC2)c2ccccc21)C(C)C | inactive
50 | Cc1ccc2cc(C)c(N3CCN(c4ccc(F)cc4)CC3)nc2c1 | inactive
51 | CN1CCN(C(=O)c2ccc(-c3cc4nc(NCc5cccnc5)n(C)c(=O)c4s3)cc2)CC1 | inactive
52 | NNc1nc2c(Cl)cccc2s1 | inactive
53 | CCOC(=O)C1C(c2ccc(O)cc2)NC(=O)NC1(O)C(F)(F)F (stereo not given) | inactive
54 | Cc1ccc(S(=O)(=O)N2CCCC(C(=O)N3CCN(C)CC3)C2)cc1 (stereo not given) | inactive
55 | O=C(COC(=O)c1cccc(Cl)c1)NC1CCCCCCC1 | inactive
56 | Cc1ccc(NC(=S)NC(=O)c2ccc(-c3ccccc3)cc2)cc1 | 6.51 µM (active)
57 | Cc1ccccc1S(=O)(=O)NC(=O)C1(C)CCN1C(=O)C1(c2ccccc2)CCCC1 (stereo not given) | 14.6 µM (active)
58 | COc1ccc(/C=N\NC(=O)c2sc(N)nc2C)cc1OC | inactive
59 | Cc1nn(Cc2ccc(F)cc2)c(C)c1NC(=O)c1cc(CC(C)C)on1 | 20.6 µM (active)
60 | COc1ccc(C(=O)COC(=O)CNC(=O)c2cccs2)cc1Br | inactive
61 | COC(=O)c1cccc(C(=O)N2CCCC(Nc3ccc4c(c3)OCCO4)C2)c1 (stereo not given) | inactive
62 | COc1ccc(OC)c(Cc2cnc3nc(N)nc(N)c3c2C)c1 | 0.259 µM (active)
63 | Cc1cc(C)c(S(=O)(=O)c2ccc(F)cc2C)c(=O)[nH]1 | inactive
64 | COc1ccc(C(CNC(=O)CSc2ccccc2)N2CCOCC2)cc1 (stereo not given) | inactive
65 | Cn1cc(CCC(=O)N2CCCC(C(=O)c3ccc(C(C)(C)C)cc3)C2)cn1 (stereo not given) | 25.9 µM (active)
